PubChem BioAssay AID1159580 (chemical genetic matrix, 2015)
Among all 5,500 compounds or so, about 2,000 (36%) were called active. Another 18% or so got no clear call; they are omitted. Rule as the data show it: active = normalized growth mostly below about 0.91 (no sharp cut-off); inconclusive = no clear call, values can overlap the other calls; inactive = mostly above about 0.92. The list shows a part of the results.

Test: chemical genetic growth profiling, strain panel (AID 1159580);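 also: tested at 20 µM; growth read once vehicle control cultures reached saturation at 30 °C; 1 = growth at the plate median or of vehicle wells; lower values mean less growth of the strain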
Details: growth OD

Measured: normalized growth

CC1=C2C(O)C(=O)OC3CC4C(C)(C)C(=O)C=C[C@]4(C)C(CC1)[C@]23C (some centres not stated)
inactive: S. cerevisiae deletion strains, locus YJR043C, strain POL32, hits give low values 1.01 | S. cerevisiae deletion strains, locus YJR066W, strain TOR1, hits give low values 0.967 | S. cerevisiae deletion strains, locus YJR075W, strain HOC1, hits give low values 1.03 | S. cerevisiae deletion strains, locus YKL009W, strain mrt4, hits give low values 1.03 | S. cerevisiae deletion strains, locus YKL068W, hits give low values 1.01 | S. cerevisiae deletion strains, locus YKL085W, strain MDH1 (second series), hits give low values 1 | S. cerevisiae deletion strains, locus YKL085W, strain MDH1, hits give low values 1 | S. cerevisiae deletion strains, locus YKL160W, strain elf1, hits give low values 1 | S. cerevisiae deletion strains, locus YKR001C, strain vps1, hits give low values 0.996 | S. cerevisiae deletion strains, locus YKR026C, strain gcn3, hits give low values 1.01 | S. cerevisiae deletion strains, locus YKR091W, strain srl3, hits give low values 1.01 | S. cerevisiae deletion strains, locus YLL001W, strain dnm1, hits give low values 0.992 | S. cerevisiae deletion strains, locus YLL026W, hits give low values 1.01 | S. cerevisiae deletion strains, locus YLL041C, strain sdh2, hits give low values 1.02 | S. cerevisiae deletion strains, locus YLR027C, strain aat2, hits give low values 1 | S. cerevisiae deletion strains, locus YLR039C, strain RIC1, hits give low values 1.15 | S. cerevisiae deletion strains, locus YLR058C, strain SHM2, hits give low values 1.03 | S. cerevisiae deletion strains, locus YLR102C, strain apc9, hits give low values 1.02 | S. cerevisiae deletion strains, locus YLR113W, strain HOG1, hits give low values 0.984 | S. cerevisiae deletion strains, locus YLR221C, strain rsa3, hits give low values 1.03 | S. cerevisiae deletion strains, locus YLR258W, strain gsy2, hits give low values 1.01 | S. cerevisiae deletion strains, locus YLR262C, strain YPT6 (second series), hits give low values 1.06 | S. cerevisiae deletion strains, locus YLR268W, strain sec22, hits give low values 1.02 | S. cerevisiae deletion strains, locus YLR320W, strain mms22, hits give low values 1.01 | S. cerevisiae deletion strains, locus YLR342W, strain FKS1 (second series), hits give low values 1.03 | S. cerevisiae deletion strains, locus YLR342W, strain FKS1, hits give low values 1.01 | S. cerevisiae deletion strains, locus YLR357W, strain rsc2, hits give low values 1.02 | S. cerevisiae deletion strains, locus YLR370C, strain arc18, hits give low values 1 | S. cerevisiae deletion strains, locus YLR371W, strain rom2, hits give low values 0.985 | S. cerevisiae deletion strains, locus YLR384C, strain iki3, hits give low values 1.02 | S. cerevisiae deletion strains, locus YLR418C, strain cdc73, hits give low values 1.07 | S. cerevisiae deletion strains, locus YML016C, strain PPZ1, hits give low values 1.02 | S. cerevisiae deletion strains, locus YML032C, strain rad52, hits give low values 1 | S. cerevisiae deletion strains, locus YML120C, strain ndi1, hits give low values 1 | S. cerevisiae deletion strains, locus YML124C, strain tub3, hits give low values 1.01 | S. cerevisiae deletion strains, locus YMR058W, strain fet3, hits give low values 1.01 | S. cerevisiae deletion strains, locus YMR078C, strain ctf18, hits give low values 1.02 | S. cerevisiae deletion strains, locus YMR125W, strain sto1, hits give low values 1.01 | S. cerevisiae deletion strains, locus YMR129W, hits give low values 1.01 | S. cerevisiae deletion strains, locus YMR205C, strain PFK2, hits give low values 1 | S. cerevisiae deletion strains, locus YMR223W, strain ubp8, hits give low values 1.01 | S. cerevisiae deletion strains, locus YMR231W, strain pep5, hits give low values 1.01 | S. cerevisiae deletion strains, locus YMR307W, strain GAS1, hits give low values 1.03 | S. cerevisiae deletion strains, locus YNL067W, strain RPL9B, hits give low values 1.05 | S. cerevisiae deletion strains, locus YNL071W, strain lat1, hits give low values 0.999 | S. cerevisiae deletion strains, locus YNL128W, strain TEP1, hits give low values 1.02 | S. cerevisiae deletion strains, locus YNL183C, strain NPR1, hits give low values 0.978 | S. cerevisiae deletion strains, locus YNL209W, strain ssb2, hits give low values 1.01 | S. cerevisiae deletion strains, locus YNL233W, strain BNI4, hits give low values 1.06 | S. cerevisiae deletion strains, locus YNL248C, strain rpa49, hits give low values 1.01 | S. cerevisiae deletion strains, locus YNL250W, strain rad50, hits give low values 1.03 | S. cerevisiae deletion strains, locus YNL271C, strain bni1, hits give low values 1.02 | S. cerevisiae deletion strains, locus YNL298W, strain CLA4, hits give low values 1 | S. cerevisiae deletion strains, locus YNL307C, strain MCK1, hits give low values 1.03 | S. cerevisiae deletion strains, locus YNL322C, strain KRE1 (second series), hits give low values 1.04 | S. cerevisiae deletion strains, locus YNR049C, strain mso1, hits give low values 1.01 | S. cerevisiae deletion strains, locus YNR052C, strain pop2, hits give low values 1.04 | S. cerevisiae deletion strains, locus YOL012C, strain htz1 0.949 | S. cerevisiae deletion strains, locus YOL147C, strain pex11, hits give low values 1.01 | S. cerevisiae deletion strains, locus YOR001W, strain rrp6, hits give low values 1.01 | S. cerevisiae deletion strains, locus YOR061W, strain CKA2, hits give low values 1.01 | S. cerevisiae deletion strains, locus YOR069W, strain VPS5, hits give low values 1.01 | S. cerevisiae deletion strains, locus YOR070C, strain gyp1, hits give low values 1.02 | S. cerevisiae deletion strains, locus YOR080W, strain dia2, hits give low values 1.02 | S. cerevisiae deletion strains, locus YOR083W, strain WHI5, hits give low values 1.01 | S. cerevisiae deletion strains, locus YOR106W, strain vam3, hits give low values 0.983 | S. cerevisiae deletion strains, locus YOR136W, strain idh2, hits give low values 1.03 | S. cerevisiae deletion strains, locus YOR144C, strain elg1, hits give low values 1.01 | S. cerevisiae deletion strains, locus YOR184W, strain ser1, hits give low values 1.01 | S. cerevisiae deletion strains, locus YOR231W, strain MKK1, hits give low values 1.03 | S. cerevisiae deletion strains, locus YOR265W, strain rbl2, hits give low values 1 | S. cerevisiae deletion strains, locus YOR270C, strain vph1, hits give low values 1.05 | S. cerevisiae deletion strains, locus YOR290C, strain snf2, hits give low values 1.01 | S. cerevisiae deletion strains, locus YOR316C, strain cot1, hits give low values 1.01 | S. cerevisiae deletion strains, locus YPL051W, strain arl3, hits give low values 1.02 | S. cerevisiae deletion strains, locus YPL055C, strain LGE1, hits give low values 1.03 | S. cerevisiae deletion strains, locus YPL078C, strain atp4, hits give low values 0.998 | S. cerevisiae deletion strains, locus YPL106C, strain sse1, hits give low values 1.03 | S. cerevisiae deletion strains, locus YPL240C, strain hsp82, hits give low values 1.01 | S. cerevisiae deletion strains, locus YPL241C, strain CIN2, hits give low values 1.01 | S. cerevisiae deletion strains, locus YPL256C, strain CLN2, hits give low values 1.01 | S. cerevisiae deletion strains, locus YPR119W, strain clb2, hits give low values 1.01 | S. cerevisiae deletion strains, locus YPR141C, strain kar3, hits give low values 1.03 | S. cerevisiae deletion strains, locus YPR163C, strain tif3, hits give low values 1.02 | S. cerevisiae deletion strains, locus YPR167C, strain met16, hits give low values 1.03 | S. cerevisiae deletion strains, strain wtn01, hits give low values 0.994 | S. cerevisiae strains, strain wild type, hits give low values 1.01
